# Screening data as filed in PubChem BioAssay.
# NLRP3 yeast inh: NALP3 inhibition in yeast; Yeast reconstituted NLRP3/ASC/caspase-1, beta-gal luminescence, 24 h; inhibition, % at 10 µM; hit rate 0.39% among 330,000; AID 2825;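 active = inhibition of 50% or more; inactive = inhibition below 50%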;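 note: plate controls were induced DMSO wells for no effect and uninduced yeast grown without galactose for full effect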
# Efflux pump mplx: antifungal efflux pump inhibition, Nile Red retention. S. cerevisiae Candida pump triplex. inhibition, % at 10 µM. hit rate 0.44% among 330,000. AID 485275;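 active = plate passing quality check with inhibition over a set limit, or well fluorescence over plate mean plus 4 SD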;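 note: Nile Red retained in pooled yeast measured as flow cytometry median fluorescence; 0% = buffer negative control and 100% = Enniatin B positive control; higher means more Nile Red kept so more efflux inhibition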
# JMJD2C inh: blocks human GASC-1 demethylase activity. Q9H3R0. GST-JMJD2C(1-420) H3K9me3 demethylation, DELFIA europium. inhibition, % at 2.35 µM. hit rate 0.069% among 330,000. AID 2099;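 active = more than half of a compound's replicate wells show inhibition beyond 50%, single wells judged on their own value; inconclusive = some, but no more than half, of replicates pass 50% inhibition; inactive = no replicate passes 50% inhibition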;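 note: signal counts dimethyl H3K9 product captured on neutravidin plate; 0% = median of DMSO wells and 100% = 0.3 times that DMSO median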
# Target sequence (Q9H3R0 1-420 limits assumed): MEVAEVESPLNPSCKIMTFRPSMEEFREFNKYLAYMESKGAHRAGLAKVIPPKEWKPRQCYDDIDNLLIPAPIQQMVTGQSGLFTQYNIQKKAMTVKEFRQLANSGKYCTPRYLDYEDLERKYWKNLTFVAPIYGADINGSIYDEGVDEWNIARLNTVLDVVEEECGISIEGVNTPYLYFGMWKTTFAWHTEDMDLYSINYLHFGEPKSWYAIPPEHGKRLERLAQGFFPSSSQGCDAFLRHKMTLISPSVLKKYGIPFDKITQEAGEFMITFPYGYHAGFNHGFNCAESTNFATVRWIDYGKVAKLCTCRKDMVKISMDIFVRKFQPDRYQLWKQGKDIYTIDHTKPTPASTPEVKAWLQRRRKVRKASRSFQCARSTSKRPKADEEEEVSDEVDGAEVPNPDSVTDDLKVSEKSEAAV
# HDAC3 inh: blocks human histone deacetylase 3 | O15379 | recombinant HDAC3, fluorogenic peptide/trypsin coupled, fluorescence | inhibition, % at 8.3 µM | hit rate 0.15% among 320,000 | AID 2718; in the data active = inhibition above about 26%, passing the limit was not always enough; inconclusive = no clear call, values can overlap the other calls
# PolyA inhibitor: yeast polyadenylation inhibition; hit rate 0.02% among 300,000; activity score, % at 12 µM; S. cerevisiae SKY197-pL101 polyadenylation reporter, beta-gal luminescence; efflux-impaired pdr1/pdr3 knockout yeast; score 100 = 6 SD above DMSO; AID 1875;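 active = lowest replicate activity score at least 50, where 100 means six control SD above control mean; inconclusive = lowest score under 50 but half or more replicates reach 50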;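 note: yeast exposed to compound for 9 h at 30 °C; higher score means more reporter readthrough which indicates perturbed polyadenylation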
# NALP1 yeast inh: blocks the NALP1 inflammasome reconstituted in yeast | S. cerevisiae NALP1/ASC/caspase-1 growth, X-gal OD620, 72 h | inhibition, % at 10 µM | hit rate 0.61% among 280,000 | AID 2071; in the data active = inhibition mostly above about 24%, no sharp cut-off; inactive = mostly below about 32%
# NALP3 confirm: confirmation of NALP3 inhibitors in yeast; shares compounds with NLRP3 yeast inh; hit rate 81% among 1,300; yeast expressing human NALP3, luminescence; inhibition, % at 10 µM; in the data active = inhibition above about 48%
# Casp1-ASC yeast: counter-screen for NALP3 inhibitors: yeast caspase-1-ASC; shares compounds with NLRP3 yeast inh; yeast expressing Caspase-1-ASC, luminescence counter screen; inhibition, % at 10 µM; hit rate 66% among 1,000; AID 488784
# NALP3 retest: yeast NALP3 inhibition, confirmed on retest; shares compounds with NLRP3 yeast inh; yeast expressing human NALP3, luminescence read-out; inhibition, % at 10 µM; hit rate 53% among 1,000
# * = called active by the depositor; ? = inconclusive; / = not tested or not shown. Compounds with a hit are over-represented: about 1.5% of the library has one in this group of screens. Cut-off read from the data, not from the text of the source, unless noted: active = inhibition above about 50%; inactive = the rest.
SMILES,NLRP3 yeast inh,Efflux pump mplx,JMJD2C inh,HDAC3 inh,PolyA inhibitor,NALP1 yeast inh,others
COC(=O)c1ccccc1OCC(=O)NC1CCCCC1,77*,0,-4,9,14,23,NALP3 confirm=85*;Casp1-ASC yeast=89*;NALP3 retest=71*
Cn1c(/C=N/Nc2nc3ccccc3[nH]2)nc2ccccc21,51*,0,1,6,-7,-14,NALP3 confirm=74*;Casp1-ASC yeast=9;NALP3 retest=22
CCN(C[C@H]1N[C@@](CC)(C(=O)OC)[C@H]2C(=O)N(Cc3ccccc3)C(=O)[C@@H]12)C(=O)c1ccccc1,9,0,/,/,/,/,
COc1ccc(OCc2nnc(SCC(=O)c3ccccc3)o2)cc1,-13,0,-9,1,/,14,
CCCN(CC(=O)Nc1cc(Cl)ccc1Cl)C(=O)c1ccccn1,8,0,4,1,/,/,
CC(NC(=O)c1ccccc1F)C12CC3CC(CC(C3)C1)C2 (centres undefined),51*,0,?,7,-22,/,NALP3 confirm=60*;Casp1-ASC yeast=53*;NALP3 retest=38
Oc1ccccc1-c1cc(-c2ccccc2)no1,55*,0,-13,0,-23,18,NALP3 confirm=60*;Casp1-ASC yeast=59*;NALP3 retest=56*
O=C(c1cccs1)c1coc2ccc(O)cc12,67*,0,-7,2,29,0,NALP3 confirm=86*;Casp1-ASC yeast=87*;NALP3 retest=76*
CC(=O)Nc1sc2c(c1C(N)=O)CCC2,11,0,-4,-7,-2,-104,
COc1ccc(OCc2cc(C(=O)NC(C)c3csc(C)n3)no2)c(Cl)c1 (centres undefined),14,0,1,3,-13,6,
O=S(=O)(Nc1nccs1)c1ccc(F)cc1,7,0,-4,-4,2,27*,
COc1ccc2nc(SCC(=O)NC3CCCC3)c(C)cc2c1,58*,0,-9,-2,14,14,NALP3 confirm=71*;Casp1-ASC yeast=53*;NALP3 retest=49
CSc1nsc(SCC(=O)NCc2ccc(C)cc2)n1,51*,0,-1,10,-20,-7,NALP3 confirm=62*;Casp1-ASC yeast=44;NALP3 retest=39
CCCC1(c2ccccc2)NC(=O)N(CC(=O)Nc2ccccc2C(F)(F)F)C1=O (centres undefined),12,0,-6,2,-24,18,
CN(CC(=O)Nc1ccccc1C(F)(F)F)C(=O)CSc1nnc(-c2ccncc2)n1C,10,0,11,5,/,/,
C=CCn1c(C)nnc1SCC(=O)Nc1ccccc1C(=O)NC1CC1,8,/,/,/,/,/,
COc1ccc2oc(=O)c(C(=O)N3CCN(C(=O)c4ccco4)CC3)cc2c1,6,0,4,-12,7,25,
COc1ccc(NC(=O)Oc2cc(C)ccc2C(C)C)cc1,29,0,1,5,0,-12,
Cc1cc(Cl)c2oc(C(=O)N(C)Cc3ccon3)c(C)c2c1,50*,1,4,2,4,42*,NALP3 confirm=48*;Casp1-ASC yeast=41;NALP3 retest=47
Cc1ccc(S(=O)(=O)NCc2ccccc2)cc1C(=O)N1CCN(S(=O)(=O)c2ccccc2)CC1,32,/,/,/,/,/,
CC(C)(CNC(=O)CCNC(=O)c1ccc(Br)cc1)N1CCOCC1,7,0,2,3,5,/,
CCc1noc(C)c1C(=O)Nc1ccc(C(F)(F)F)cc1,50*,3,-54,0,0,15,NALP3 confirm=62*;Casp1-ASC yeast=49;NALP3 retest=46
CCc1ccc(OCC(=O)N(CC)CC)cc1,13,0,10,3,14,-8,
COc1ccc(-c2csc(NC(=O)c3ccc(C(C)(C)C)cc3)c2C(=O)O)cc1,87*,0,-2,-7,-14,/,NALP3 confirm=86*;Casp1-ASC yeast=95*;NALP3 retest=86*
O=C(NCC(c1ccco1)N1CCCC1)c1cn(-c2ccccc2)nc1-c1ccc(F)cc1 (centres undefined),27,/,/,/,/,/,
SMILES,NLRP3 yeast inh,Efflux pump mplx,JMJD2C inh,HDAC3 inh,PolyA inhibitor,NALP1 yeast inh,others
COc1ccc(NC(=O)CN(C)Cc2cccs2)cc1Cl,35,0,-3,1,23,4,
COc1ccc(NC(=O)C#Cc2ccccc2)cc1,67*,0,24,8,7,-10,NALP3 confirm=76*;Casp1-ASC yeast=48;NALP3 retest=62*
COc1ccc(-n2nnnc2S(=O)(=O)CC(=O)N2CCCCC2)cc1,57*,0,/,-4,/,-4,NALP3 confirm=62*;Casp1-ASC yeast=63*;NALP3 retest=39
Cc1ccccc1NC(=O)c1ccc(Nc2c([N+](=O)[O-])cc([N+](=O)[O-])c3ccccc23)cc1,56*,0,-2,/,-49,-4,NALP3 confirm=-9
OC(CN1C2=NCCN2c2ccccc21)c1ccc2c(c1)OCO2 (centres undefined),57*,0,11,-4,-1,8,NALP3 confirm=82*;Casp1-ASC yeast=45;NALP3 retest=40
Cc1ccc2c(c1)[C@H]1OCC[C@H]1[C@@H](c1ccncc1)N2,20,0,5,2,27,12,
Cc1ccc(C)n1-c1ccc(C#N)cn1,4,0,-4,/,3,24,
Cc1ccccc1C(=O)NC1CCN(CC(=O)Nc2ccc(Br)cc2)CC1,10,0,-3,-6,7,11,
COc1ccc(S(=O)(=O)n2nc(OC(=O)c3ccncc3)cc2N)cc1,11,/,-30,-4,-25,-2,
CCN(CC)c1ccc2nc3ccccc3[n+](CC)c2c1,67*,0,15,12,28,28,NALP3 confirm=73*;Casp1-ASC yeast=44;NALP3 retest=57*
CN(CC(=O)Nc1cccc(F)c1)C(=O)CCNC(=O)c1ccco1,13,0,2,0,0,/,
CCN(CC)S(=O)(=O)c1cc(C(=O)Nc2cc(C)[nH]n2)ccc1Cl,-6,0,2,-2,-20,-6,
CCn1c(=O)n(CC)c2cc(NC(=O)C(C)c3ccccc3)c(Br)cc21 (centres undefined),-6,0,9,1,7,-11,
COc1ccc(NC(=O)CCNS(=O)(=O)c2ccc3c(c2)CCC(=O)N3)cc1,-10,0,-11,0,3,10,
O=C(c1ccc(Cl)s1)N1CCc2ccccc21,28,0,0,3,-6,10,
CCc1noc(C)c1C(=O)OC(C)C(=O)Nc1cc([N+](=O)[O-])ccc1OC (centres undefined),9,0,1,-5,20,/,
COc1ccc2cc(-c3ccccc3)c(=O)oc2c1,63*,0,12,-24,-40,26,NALP3 confirm=75*;Casp1-ASC yeast=68*;NALP3 retest=63*
